Screens: PubChem BioAssay, National Center for Advancing Translational Sciences (NCATS)
Apoferritin bind – qHTS Assay for Identification of Novel General Anesthetics; Potency, µM (series often up to 77.5 µM), for the others: at the highest dose activity change, negative = displacement, hits mostly inhibitors; apoferritin/1-aminoanthracene competitive binding, fluorescence; 350,000 tested, 0.074% active; AID 485281, 2010; note: potency is the fitted concentration of half-maximal effect; % is set by controls: 0 for no effect and ±100 for the full control effect; nearly all actives have a fitted effect of over 20% in size
Target sequence (P02791 2-175 limits assumed): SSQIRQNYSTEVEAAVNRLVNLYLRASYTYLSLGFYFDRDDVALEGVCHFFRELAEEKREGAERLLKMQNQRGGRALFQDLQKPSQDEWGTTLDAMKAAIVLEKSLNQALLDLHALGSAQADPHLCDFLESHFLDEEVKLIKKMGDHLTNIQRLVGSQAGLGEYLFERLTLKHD
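10 uM apoferritin + 50% sat. 1-AMA, PBS; cpd 10 min RT; Ex380/Em535 endpoint; normalized to free probe vs complex; 4-param Hill fit; propofol titration as pos. ctrl.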
CCT modulator – High-Throughput Screening for Modulators of Cytosolic Chaperonin Activity; purified chaperonin ATPase assay, HTRF ADP detection, 30 min; activity change, % (no concentration beside the values), hits read low; 360,000 tested, 0.3% active; AID 651819, 2012; in the data active = activity change below about -30%; note: % is set by controls: 0 for no effect and ±100 for the full control effect
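We incubate TRiC, 40 or 20 nM final, with library compounds at 76 uM and 10 uM ATP for 30 min at 37 °C. ADP formed is detected with Transcreener HTRF reagents after 30 min at room temperature.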
TDP-43 yeast inh – qHTS of TDP-43 Inhibitors; TDP-43 expressing yeast growth rescue, BacTiter-Glo, 24 h; Potency, µM (titrated, usually from 46.1 µM), without a hit: at the top dose growth rescue (activation), actives largely listed as activators; 410,000 tested, 1.8% active; AID 652104, 2013; note: potency is the fitted concentration of half-maximal effect; % of control where 0% means no effect; nearly all actives have a fitted effect of over 50% in size
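Readout is BacTiter-Glo luminescence of cell growth, so inhibitors register as activators. TDP-43-expressing yeast at OD600=0.02 in galactose medium, after raffinose pregrowth to mid-log, were incubated with compound for 24 hr at 30 deg C.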
Mito fusion act – qHTS Assay for Small Molecule Inhibitors of Mitochondrial Division or Activators of Mitochondrial Fusion; 320,000 tested, 0.23% active; Potency, µM (highest dose often 46.1 µM), for the others: at the top dose growth rescue (activation), actives largely listed as activators; AID 485298, 2010; S. cerevisiae fusion-defective mutant growth rescue, CellTiterGlo 48 h; note: potency is the fitted concentration of half-maximal effect; % of control where 0% means no effect; nearly all actives have a fitted effect of over 45% in size
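Compounds are tested for their ability to restore growth of mitochondrial fusion-defective yeast strains at non-permissive 37C in YPEG medium over 48 hours. Viability is quantified by luciferase luminescence.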
aSyn yeast inh – qHTS of alpha-syn Inhibitors; Potency, µM (titrated, usually from 46.1 µM), without a hit: top-dose growth rescue (activation), most hits filed as activators; Yeast expressing alpha-synuclein, growth rescue, BacTiter-Glo, 24 h; 370,000 tested, 0.14% active; note: potency is the fitted concentration of half-maximal effect; % of control where 0% means no effect; nearly all actives have a fitted effect of over 65% in size
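Readout is rescue of growth in alpha-synuclein-expressing yeast, so inhibitors of toxicity appear as activators. Growth after 24 hr at 30 deg C in galactose medium is quantified by luminescence.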
Akt phos inh – HTS Assay for Inhibitors of Akt Phophorylation: Primary Screen; 360,000 tested, 0.32% active; Neuro2A IGF-stimulated pAkt S473 HTRF, 20 min; active compounds read low; activity change, % for hits at 50 µM; in the data active = activity change below about -80%; inconclusive = mostly about -51% to -80%; note: % is set by controls: 0 for no effect and ±100 for the full control effect
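Neuro2A cells (4,500/well, DMEM with 0.5% FBS) were treated with compound at a single 50 µM final concentration, stimulated with 6 nM IGF for 20 min at 37 °C, and lysed. Phospho-Akt Ser473 was read by HTRF as 665/615 ratio ×10^4.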
The depositor's hits bear a star; i = inactive; ? = inconclusive; · = no result given; ! = a repeat was not active; [ ] = remark or other dose. Most compounds without a hit are left out; they make up all but 2.5% or so of the library. Unless noted, calls come from the whole dose curve; as a rule, active = well fitted curve in the direction sought with a large enough effect; inconclusive = small, poorly fitted or top-dose-only effect, or another doubt; inactive = no such curve, though single readings can be large; an effect the other way counts as inactive or inconclusive.

SMILES	Apoferritin bind	CCT modulator	TDP-43 yeast inh	Mito fusion act	aSyn yeast inh	Akt phos inh
CNc1nc(Nc2ccc(C)c(Cl)c2)c2cnn(C)c2n1	-8.7%	2.3	14.1µM*	9.7%	1.3%	i
c1ccc(Nc2ncnc3sc4c(c23)CCC4)cc1	-8.3%	2.2	1.6%	-3.5%	3.3%	i
CCOc1ccc(NS(=O)(=O)c2ccc3[nH]c4c(c3c2)CCCCC4)cc1	8.0%	·	17.8µM*	·	·	·
CCOc1cc(/C=N/NC(=O)CN2CCCCC2)ccc1OCc1cccc(Cl)c1	-16.7%	-0.7	12.6µM*	2.6%	0.1%	i
CCOCCCNc1ncnc2c1cnn2-c1ccc(C)c(C)c1	-6.2%	·	11.2µM*	·	·	·
COCc1cccc(-c2csc(C(C)(O)c3cccc(F)c3)n2)c1 (centres undefined)	·	0.3	35.5µM*	·	-5.6%	i
O=C(OCC(=O)C12CC3CC(CC(C3)C1)C2)c1ccc(O)cc1	·	-3.5	11.2µM*	·	-23.5%	i
c1ccc(-c2nn3c(-c4ccco4)nnc3s2)nc1	-9.4%	-0.1	6.9%	0.1%	-15.4%	i
Cc1ccc(NC(=O)CCSc2nnnn2-c2ccc3c(c2)OCO3)cc1C	-10.9%	0.8	17.8µM*	4.6%	14.0%	i
CCCN(CCC)CCNC(=O)c1cc2c(=O)n(C)c3ccccc3c2n1C	3.2%	0.0	-2.5%	-1.1%	11.2µM*	i
CCOC(=O)CSc1nc2cc3c(cc2c(=O)n1CCCC(=O)NCCc1ccc(OC)c(OC)c1)OCO3	-10.3%	·	12.8%	·	·	·
CCc1cc(SC#N)cc(C)c1N	-4.9%	1.7	17.8µM*	3.8%	-1.5%	i
COc1ccc(CCNC(=O)Cn2c(=O)n(-c3cc(F)ccc3F)c(=O)c3sccc32)cc1OC	-8.3%	1.3	-0.7%	-4.7%	-2.2%	i
COc1ccc(CNCc2cccc(OC)c2OC)cc1Br	-5.7%	-2.7	-3.7%	1.7%	-2.7%	i
CC(C)c1ccc(C(O)P(=O)(OC2CCCCC2)OC2CCCCC2)cc1 (centres undefined)	-3.6%	4.8	-58.8%	12.6µM*	-66.1%	i
CC(Cc1cccs1)NC(=S)Nc1ccccc1 (centres undefined)	-16.2%	-5.5	-10.7%[0.397 µM]	-9.0%	0.9%	i
CCn1c(SCC(=O)NCc2ccc3c(c2)OCO3)nnc1-c1cccs1	-5.8%	-0.7	-18.3%	-2.5%	-2.3%	-96.0%*
Cc1sc2nc(-c3cccs3)oc(=O)c2c1C	15.0%	-0.6	7.4%	-2.8%	-2.7%	i
CCN1CCN(c2oc(-c3ccc(COc4ccc(C)cc4)o3)nc2C#N)CC1	15.5%	·	2.3%	·	·	·
O=C1NN(C(=O)Nc2ccc(Br)cc2)C(c2ccccc2)C1c1ccccc1 (centres undefined)	-8.4%	·	·	·	·	·
CCCCNC(=O)CSc1nnc(C)c2c(C)n(-c3ccccc3)nc12	3.8%	·	4.1%	·	-0.9%	·
COc1ccc(-c2csc3ncnc(N4CCN(S(=O)(=O)c5ccc(Cl)s5)CC4)c23)cc1	·	-1.3	-12.0%	16.2%	2.7%	i
CC[C@H](NC(=O)c1c(C)c(-c2ccccc2)nc2ccccc12)c1ccccc1	-3.6%	0.3	0.0%	20.6µM*!	-5.0%	i
O=C(Nc1ccc(Oc2ccccc2)cc1)C1CC1	-15.6%	-2.0	5.62µM*	-9.3%	-28.6%	i
Cn1ccc2ccc(C3=CC(=O)C[C@H](c4ccc(F)cc4)C3)cc21	·	-1.7	15.8µM*	?	11.9%	i
SMILES	Apoferritin bind	CCT modulator	TDP-43 yeast inh	Mito fusion act	aSyn yeast inh	Akt phos inh
COc1cc(OC)cc(C2=Nn3c(nnc3-c3ccccc3OC)SC2)c1	-13.5%	·	·	·	·	·
CCCN1CNc2c(c(=O)[nH]c(=S)n2CCc2ccc(Cl)cc2Cl)C1	·	·	·	·	-2.2%	·
Cc1cc(C)c(-c2n[nH]c3c2C(c2ccccc2F)N(Cc2ccco2)C3=O)c(O)c1 (centres undefined)	?	·	14.4%	·	·	·
N/C(=N\OC(=O)CCC1CCCC1)c1ccc([N+](=O)[O-])cc1	?	-0.5	20µM*	-5.1%	-17.6%	i
COc1ccc(N2C(=O)CSC23C(=O)N2c4c(cccc43)C(C)=CC2(C)C)cc1 (centres undefined)	?	-7.1	-16.1%	-6.2%	15.8µM*	i
CC(C)C(NC(=O)c1ccccc1)C(=O)OCC(=O)N1CCCCC1 (centres undefined)	·	-39.9*	-6.2%	-0.7%	0.1%	i
COc1ccc(OC)c(NC(=O)CN2CCCN(Cc3ccccc3Cl)S2(=O)=O)c1	-1.6%	·	0.5%	·	·	·
CCOC(=O)/C(=C\Nc1ccccc1C(F)(F)F)Sc1ncc(C(F)(F)F)cc1Cl	-9.4%	-1.3	11.2%	-4.8%	9.2%	i
CC(=O)N1CCN(C(C)=O)c2ccccc21	·	-2.7	20.4%	·	-4.2%	i
Cc1ccc(S(=O)(=O)NCCc2ccccc2)cc1	?	-2.0	?	1.7%	13.3%	i
COc1ccc(-c2nc3c4ccccc4ccn3c2Cc2ccccc2)cc1OC	·	0.2	0.0%	·	9.0%	i
O=C(Nc1nc2ccccc2s1)C1CCCN1S(=O)(=O)c1ccc(Cl)cc1 (centres undefined)	-15.4%	-2.8	17.8µM*	?	19.4%	i
O=C(Oc1c(Cl)cc(Cl)c2ccccc12)N1CCCC1	-23.0%	-2.0	12.6µM*	6.2%	0.0%	i
N#CC1=C(N2CCCCC2)c2cc3c(n2C1=O)CCCC3	?	-0.1	14.1µM*	3.8%	4.3%	·
N#CC(CC(=O)c1ccc(F)cc1)c1ccc2c(c1)OCO2 (centres undefined)	-11.5%	-0.7	11.2µM*	-3.9%	11.3%	i
Cc1cc(C)c(C#N)c(Nc2ccccc2C)n1	-0.5%	-0.8	?	0.5%	-0.5%	i
